# Data from publication PMC7862700, “An all-to-all approach to the identification of sequence-specific readers for epigenetic DNA modifications on cytosine”.
# How the values were obtained:
# Test in all cases: DAPPL (digital affinity profiling via proximity ligation, sequencing); 10 mM Tris-HCl pH 7.5, 50 mM NaCl, 1 mM DTT, 4% glycerol, room temperature, 30 min; GST-TFs on glutathione beads, 16-mer random dsDNA library, 0.1% formaldehyde crosslink after washing; high values mean tight binding
# Settings in all cases: protein: recombinant; tags: N-terminal GST; dsDNA, one strand shown
# ETV1 = ETV1 (Homo sapiens, UniProt P50549 1-477)
# Method in brief: (§1)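 Pools of DNA-barcoded human transcription factors, expressed in yeast as GST fusions on glutathione beads and combined with a tag-only sample, were incubated with 200 nmole of a 16-mer random double-stranded DNA library. Incubation took 30 min at room temperature in Tris/NaCl/DTT/glycerol buffer and was followed by washing, 0.1% formaldehyde crosslinking, proximity ligation (BsaI/T4 ligase, 1 h, 37 °C), PCR amplification and sequencing on an Illumina NextSeq500. Binding signal is the ratio of a hexamer's read frequency for a factor to its frequency for the tag-only sample.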
# ERF = molecular target: T1, ERF (Homo sapiens, UniProt P50548 1-548)
# T1 sequence: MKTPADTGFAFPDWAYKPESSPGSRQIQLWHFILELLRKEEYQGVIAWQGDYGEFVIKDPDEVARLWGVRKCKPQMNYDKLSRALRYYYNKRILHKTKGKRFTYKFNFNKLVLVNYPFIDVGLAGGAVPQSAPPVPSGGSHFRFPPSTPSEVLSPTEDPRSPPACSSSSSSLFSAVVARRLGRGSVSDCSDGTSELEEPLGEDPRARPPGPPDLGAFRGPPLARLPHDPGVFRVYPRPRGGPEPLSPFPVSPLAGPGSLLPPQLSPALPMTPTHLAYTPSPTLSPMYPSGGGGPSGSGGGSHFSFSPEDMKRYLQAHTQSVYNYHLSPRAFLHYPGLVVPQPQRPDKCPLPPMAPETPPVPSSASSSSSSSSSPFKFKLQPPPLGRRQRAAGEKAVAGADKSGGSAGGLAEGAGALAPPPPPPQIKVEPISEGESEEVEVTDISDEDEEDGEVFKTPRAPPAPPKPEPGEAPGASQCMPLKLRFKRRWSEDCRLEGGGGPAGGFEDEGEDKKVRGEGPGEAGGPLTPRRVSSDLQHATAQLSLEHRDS
# Method in brief: as §1
# ETV3L = molecular target: T2, ETV3L (Homo sapiens, UniProt Q6ZN32 1-361)
# T2 sequence: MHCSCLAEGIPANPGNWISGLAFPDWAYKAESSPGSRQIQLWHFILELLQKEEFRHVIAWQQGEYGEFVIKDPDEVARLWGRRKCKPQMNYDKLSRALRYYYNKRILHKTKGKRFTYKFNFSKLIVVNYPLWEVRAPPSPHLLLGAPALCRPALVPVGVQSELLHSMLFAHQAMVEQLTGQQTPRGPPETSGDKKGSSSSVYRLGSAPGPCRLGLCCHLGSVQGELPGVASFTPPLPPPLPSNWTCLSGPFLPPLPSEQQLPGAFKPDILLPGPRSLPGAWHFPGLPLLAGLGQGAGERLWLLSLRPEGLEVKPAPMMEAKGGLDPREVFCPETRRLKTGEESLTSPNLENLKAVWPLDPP
# Method in brief: as §1
# ETS2 = molecular target: T3, ETS2 (Homo sapiens, UniProt P15036 1-469)
# T3 sequence: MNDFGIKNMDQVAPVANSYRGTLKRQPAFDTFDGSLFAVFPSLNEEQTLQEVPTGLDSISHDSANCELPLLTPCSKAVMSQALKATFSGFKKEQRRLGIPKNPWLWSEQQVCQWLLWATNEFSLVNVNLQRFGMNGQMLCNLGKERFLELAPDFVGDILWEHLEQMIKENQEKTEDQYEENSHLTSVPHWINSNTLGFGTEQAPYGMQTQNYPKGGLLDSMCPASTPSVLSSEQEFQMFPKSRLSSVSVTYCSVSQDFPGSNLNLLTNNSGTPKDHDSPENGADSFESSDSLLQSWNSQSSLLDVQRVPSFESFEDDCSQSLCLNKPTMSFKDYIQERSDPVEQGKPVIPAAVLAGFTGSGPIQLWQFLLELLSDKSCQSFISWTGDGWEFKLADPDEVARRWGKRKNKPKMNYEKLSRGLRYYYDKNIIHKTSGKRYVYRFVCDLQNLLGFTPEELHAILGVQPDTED
# Method in brief: as §1
# SPDEF = molecular target: T4, SPDEF (Homo sapiens, UniProt O95238 1-335)
# T4 sequence: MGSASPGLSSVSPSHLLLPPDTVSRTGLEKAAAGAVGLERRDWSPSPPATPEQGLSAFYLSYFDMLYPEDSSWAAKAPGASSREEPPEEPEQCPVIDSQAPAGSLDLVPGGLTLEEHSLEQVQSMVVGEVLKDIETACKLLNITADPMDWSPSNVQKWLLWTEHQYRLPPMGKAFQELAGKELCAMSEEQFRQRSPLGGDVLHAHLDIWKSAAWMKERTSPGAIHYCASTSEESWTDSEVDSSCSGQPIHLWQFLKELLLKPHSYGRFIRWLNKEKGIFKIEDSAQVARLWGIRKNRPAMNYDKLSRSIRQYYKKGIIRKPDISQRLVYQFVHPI
# Method in brief: as §1
# ETV7 = molecular target: T5, ETV7 (Homo sapiens, UniProt Q9Y603 1-341)
# T5 sequence: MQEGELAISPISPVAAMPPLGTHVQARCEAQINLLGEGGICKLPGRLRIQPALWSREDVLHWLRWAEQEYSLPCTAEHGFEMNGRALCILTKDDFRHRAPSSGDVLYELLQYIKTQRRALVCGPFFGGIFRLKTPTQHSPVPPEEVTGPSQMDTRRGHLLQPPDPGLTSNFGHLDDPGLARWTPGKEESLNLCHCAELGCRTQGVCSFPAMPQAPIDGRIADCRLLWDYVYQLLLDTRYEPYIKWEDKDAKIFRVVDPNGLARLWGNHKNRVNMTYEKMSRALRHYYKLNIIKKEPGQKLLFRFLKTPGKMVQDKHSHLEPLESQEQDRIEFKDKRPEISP
# Method in brief: as §1
# ELF5 = molecular target: T6, ELF5 (Homo sapiens, UniProt Q9UKW6-2 1-255)
# T6 sequence: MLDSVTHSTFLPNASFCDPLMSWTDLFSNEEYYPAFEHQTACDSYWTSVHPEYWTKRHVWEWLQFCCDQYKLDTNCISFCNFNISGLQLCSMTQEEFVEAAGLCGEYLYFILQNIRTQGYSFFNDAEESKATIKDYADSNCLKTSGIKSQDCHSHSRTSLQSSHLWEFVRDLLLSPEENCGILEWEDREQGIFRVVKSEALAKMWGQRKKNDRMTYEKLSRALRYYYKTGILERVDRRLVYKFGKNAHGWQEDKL
# Method in brief: as §1
# ETV3 = molecular target: T7, ETV3 (Homo sapiens, UniProt P41162-2 1-143)
# T7 sequence: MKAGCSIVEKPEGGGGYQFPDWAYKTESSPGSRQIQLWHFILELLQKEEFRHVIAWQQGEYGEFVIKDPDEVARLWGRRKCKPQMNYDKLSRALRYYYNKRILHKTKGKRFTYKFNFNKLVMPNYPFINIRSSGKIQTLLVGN
# Method in brief: as §1
# ETV6 = ETV6 (Homo sapiens, UniProt P41212 1-452)
# Method in brief: as §1
# Sequence of ETV1 (P50549 whole entry, the tested form may be a part): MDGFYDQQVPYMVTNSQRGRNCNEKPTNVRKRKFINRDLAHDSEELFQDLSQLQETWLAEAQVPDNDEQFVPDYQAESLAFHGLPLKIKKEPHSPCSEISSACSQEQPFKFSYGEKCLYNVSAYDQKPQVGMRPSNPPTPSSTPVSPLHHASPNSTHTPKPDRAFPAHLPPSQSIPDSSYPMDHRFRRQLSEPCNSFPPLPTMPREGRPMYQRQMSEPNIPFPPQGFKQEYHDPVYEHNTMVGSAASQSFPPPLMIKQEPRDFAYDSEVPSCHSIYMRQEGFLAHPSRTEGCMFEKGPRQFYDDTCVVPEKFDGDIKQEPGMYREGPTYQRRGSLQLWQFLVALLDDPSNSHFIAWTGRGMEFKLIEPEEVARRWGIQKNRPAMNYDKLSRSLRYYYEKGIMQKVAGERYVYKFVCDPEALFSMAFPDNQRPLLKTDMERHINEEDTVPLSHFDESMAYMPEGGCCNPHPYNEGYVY
# Sequence of ETV6 (P41212 whole entry): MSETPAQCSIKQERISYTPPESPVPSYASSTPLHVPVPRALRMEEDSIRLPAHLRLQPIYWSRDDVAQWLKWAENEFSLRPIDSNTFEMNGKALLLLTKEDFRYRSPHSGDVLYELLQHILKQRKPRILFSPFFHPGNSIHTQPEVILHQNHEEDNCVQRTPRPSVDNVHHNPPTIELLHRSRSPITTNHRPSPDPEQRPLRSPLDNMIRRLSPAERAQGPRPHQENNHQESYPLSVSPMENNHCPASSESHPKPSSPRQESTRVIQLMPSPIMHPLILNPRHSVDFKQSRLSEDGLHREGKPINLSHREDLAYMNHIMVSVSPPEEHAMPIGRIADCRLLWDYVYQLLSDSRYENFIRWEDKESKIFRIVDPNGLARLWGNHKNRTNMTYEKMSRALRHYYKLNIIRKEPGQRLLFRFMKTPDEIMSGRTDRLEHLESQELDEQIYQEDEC
sequence,measurement,setting,value
GGCTTC,binding signal,ETV1,"1.6 fold enrichment (6-mer frequency, TF over GST control)"
same,binding signal,ERF,"1.7 fold enrichment (6-mer frequency, TF over GST control)"
same,binding signal,ETV3L,"1.61 fold enrichment (6-mer frequency, TF over GST control)"
same,binding signal,ETS2,"1.7 fold enrichment (6-mer frequency, TF over GST control)"
same,binding signal,SPDEF,"1.6 fold enrichment (6-mer frequency, TF over GST control)"
same,binding signal,ETV7,"1.54 fold enrichment (6-mer frequency, TF over GST control)"
same,binding signal,ELF5,"1.81 fold enrichment (6-mer frequency, TF over GST control)"
same,binding signal,ETV3,"1.65 fold enrichment (6-mer frequency, TF over GST control)"
same,binding signal,ETV6,"1.85 fold enrichment (6-mer frequency, TF over GST control)"
